# Rows were chosen to be rich in hits. Some 19% of all compounds tested hit in one or more screens of this group.
# IL-1B inflam inh: blocks inflammasome-driven IL-1 beta release; 360,000 compounds, 4.7% hits; THP-1 LPS/ATP IL-1B secretion, AlphaLISA, 16 h; stronger effect = lower value; activity change, % at 57.5 µM; AID 743279; in the data active means activity change below about -50%; inconclusive means mostly about -30% to -49%
#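 Secreted IL-1B measured by AlphaLISA bead assay after 16 h compound exposure of THP-1 cells; compounds (final up to 57.5 uM) added 1 h before LPS (250 ng/mL) and ATP (1.25 mM) stimulation; lower signal means less secretion.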
# TDP1 cell noCPT: qHTS for Inhibitors of human tyrosyl-DNA phosphodiesterase 1 (TDP1): qHTS in cells in absence of CPT; DT40 Tdp1-/- hTDP1 cells, no CPT, ATP luminescence, 48 h; 420,000 compounds, 15% hits; Potency, µM (doses to about 46.2 µM), for the others: top-dose activity change, negative = growth inhibition, most hits filed as inhibitors; AID 686978, 2013; further: potency means the concentration at half of the fitted maximal effect; nearly all actives have a fitted effect of over 55% in size
#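 Chicken DT40 Tdp1-/- cells complemented with human TDP1, screened without camptothecin (DMSO vehicle only), 400 cells/well. Compounds pin-transferred, cells incubated at 37 °C for at least 48 hr. Growth read as ATP-dependent luminescence (CellTiter-Glo, 30 min at RT).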
# TDP1 cell CPT: growth inhibition of DT40 Tdp1-/-;hTDP1 cells with camptothecin (screen for TDP1 inhibitors) | chicken DT40 Tdp1-/-;hTDP1 cells + 20 nM CPT, ATP luminescence, 48 h | Potency, µM (top dose mostly 46.2 µM), without a hit: top-dose activity change, negative = growth inhibition, hits mostly inhibitors | 420,000 compounds, 12% hits; further: potency means the concentration at half of the fitted maximal effect; nearly all actives have a fitted effect of over 55% in size
#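 Cell growth measured by CellTiter-Glo luminescence after a minimum 48 h, 37 C compound exposure with 20 nM CPT in Tdp1-knockout DT40 cells stably expressing hTDP1, seeded 400/well; qHTS titration format.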
# HT1080 IDH1KD tx: HT-1080 IDH1 knockdown cell toxicity (counter line); HT-1080 IDH1 knockdown viability, ATP luminescence, 48 h; Potency, µM (titrated, usually from 46.1 µM), inactives show at the top dose activity, negative = toxicity, actives largely listed as cytotoxic; 360,000 compounds, 2% hits; AID 686971;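 further: potency means the concentration at half of the fitted maximal effect; 0% = DMSO wells and -100% = cell-free medium wells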
#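 IDH1KD HT-1080 cells, 750/well, RPMI + 5% FBS; compound pinned after 2 h settling; 48 h, 37 °C; CellTiter-Glo luminescence; % activity normalised to DMSO and no-cell wells; curves fitted, classed by r2 and efficacy.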
# HT1080-NT tox: kills 2HG-producing HT-1080-NT fibrosarcoma cells; Potency, µM (highest dose often 46.1 µM), inactives show at the top dose activity, negative = less viability, most hits filed as cytotoxic; 360,000 compounds, 1.6% hits; HT-1080-NT fibrosarcoma viability, CellTiter-Glo ATP luminescence, 48 h;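 further: NT is the 2HG producing partner of a matched IDH1 knockdown line; potency means the concentration at half of the fitted maximal effect; 0% = DMSO-treated cells and -100% = media-only wells without cells; nearly all actives have a fitted effect of over 55% in size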
#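 HT-1080-NT; 750 cells/well; 5% FBS RPMI; 48 h compound, 37 degrees C; CellTiter-Glo luminescence; curve fitting and curve-class assignment.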
# Starred values were filed as active, the others as inactive; ? = inconclusive; . = no result shown; [ ] = another dose, or the depositor's remark. Unless noted, the call rests on the fitted dose curve; in most records, active means well fitted curve in the direction sought with a large enough effect; inconclusive means small, poorly fitted or top-dose-only effect, or another doubt; inactive means no such curve, though single readings can be large; an effect the other way counts as inactive or inconclusive. Unless noted, on the % scale 0 is the no-effect control and ±100 the full control effect.
SMILES,IL-1B inflam inh,TDP1 cell noCPT,TDP1 cell CPT,HT1080 IDH1KD tx,HT1080-NT tox
CCOC(=O)N1CCN(c2nnc(-c3ccc(C)cc3)c3ccccc23)CC1,-67*,?,?,-28%,-22%
CCOc1ccccc1CNC(=O)CCn1c(=O)c2cccn2c2ccc(F)cc21,.,16µM*,?,.,.
CCOc1cc(CN2CCN(c3cccc(C(F)(F)F)c3)CC2)ccc1O,-15,16µM*,16µM*,?,-20%
COc1cccc(-n2c(SCC(=O)Nc3cc(C)on3)nc3c([nH]c4ccccc43)c2=O)c1,-4,?,?,-29%,-3%
CCc1nc2c(OCCn3cccc3)cccn2c1N(C)C(=O)c1ccco1,-7,-3%,2%,21%,26%
COc1cc(CNCc2cccs2)ccc1OCC(=O)NC(C)(C)C,-4,-18%,-13%,-18%,-20%
Cc1c(NC(=O)COC(=O)c2ccc(O)cc2)c(=O)n(-c2ccccc2)n1C,-18,-2%,-4%,-1%,-2%
COc1ccccc1CN(C)C(=O)CN1CCN(CC(=O)Nc2ccccc2Cl)CC1,-13,23µM*,23µM*,12%,9%
Cc1cc(O)c(C2=Nc3ccccc3SC(c3ccc(Cl)cc3)C2)c(=O)o1 (stereo not drawn),16,7.3µM*,5.2µM*,3%,?
COC(=O)c1cn([C@@H]2C[C@@H](C(=O)Nc3cccc(SC)c3)N(C3CCCC3)C2)nn1,.,-24%,3%[9.04 µM],.,.
O=C(C1CCC(Cn2c(=O)c3sccc3n(Cc3cccc(F)c3)c2=O)CC1)N1CCOCC1 (stereo not drawn),.,16µM*,?,.,.
CCc1nc2ccccc2c(=O)n1/N=C/c1ccc(Cl)cc1,7,16µM*,-30%,-2%,-11%
CCOC(=O)C1=C(C)Nc2ccccc2N=C1NC(=O)c1cc(C)on1,0,-26%,-27%,0%,0%
CCc1cccc(C)c1Nc1c(-c2ccccc2)nc2sccn12,.,18µM*,?,.,.
CCn1cc(CN2CCC(C(=O)Nc3ccc(Oc4ccccc4)nc3)CC2)cn1,4,21µM*,-68%,6%,-7%
CCN1CCN(C(=O)C(C)Nc2ccc(OC)cc2OC)CC1 (stereo not drawn),18,-17%,-27%,10%,7%
O=C(NCCN1C(=O)S/C(=C\c2ccccc2)C1=O)C1CCN(S(=O)(=O)c2cccs2)CC1,-1,18µM*,13µM*,0%,-4%
O=C(N/N=C/c1cc([N+](=O)[O-])ccc1Cl)c1cnccn1,25,5.8µM*,3.3µM*,?,4.1µM*
O=S(=O)(NCc1ccccc1)c1ccc(Cl)cc1,-3,-7%,-7%,-1%,-9%
COc1ccc(C(=O)c2ccc(Cl)cc2Cl)cc1,16,?,-27%,-2%,-3%
CCN1CCN(CCCNC(=O)C2CCCN(c3nc4c(C)cc(C)cc4s3)C2)CC1 (stereo not drawn),-14,21µM*,23µM*,?,?
O=C1C2CCCN2C(=O)N1CCCCN1CCN(c2ccc(F)cc2)CC1 (stereo not drawn),-6,-8%,-10%,-3%,0%
N#Cc1c(NC(=O)c2ccccc2)sc2c1CCC2,20,16µM*,18µM*,?,?
COc1ccccc1NC(=O)Cn1c(C)cc(=O)c2cccc(OC)c21,?,4.6µM*,2.9µM*,?,?
COc1cccc(C2=NOC(C(=O)Nc3cccnc3Cl)C2)c1OC (stereo not drawn),60,-16%,-4%,-10%,-2%
SMILES,IL-1B inflam inh,TDP1 cell noCPT,TDP1 cell CPT,HT1080 IDH1KD tx,HT1080-NT tox
N#CC1=C(SCc2ccccc2)NC(=O)CC1c1cccc(O)c1 (stereo not drawn),-54*,-8%,-13%,4%,1%
O=C(NCCCCCCNC(=O)OCc1ccccc1)OCc1ccccc1,-6,-2%,1%,1%,-3%
COc1ccc2c(c1)-c1nc(-n3ncc(C(=O)NC(C)(C)CO)c3C3CC3)ncc1CC2,.,?,12%[9.04 µM],.,.
CCn1c(=O)c2cc(C(=O)NCCc3cccc(C)c3)sc2c2ccccc21,.,-14%,-4%,.,.
CN(Cc1ccccc1)C(=O)[C@@H]1CCCN1C(=O)OC(C)(C)C,-1,-13%,-4%,6%,10%
CCOC(=O)C1=CC[C@@H](c2ccccc2)N(S(=O)(=O)c2ccc(C)cc2)[C@H]1c1ccc(C#N)cc1,38,9.2µM*,12µM*,3%,-1%
CC(C)CN(C(=O)Cn1c(C(F)(F)F)nc2ccccc21)c1c(N)n(Cc2ccccc2)c(=O)[nH]c1=O,-9,-1%,2%,6%,11%
CCOC(=O)C1(CC2CC2)CCN(C(=O)c2cc(C)nc3ccc(CC)cc23)CC1,-5,18µM*,21µM*,-18%,-5%
CCOc1ccccc1NC(=O)C(OC(=O)c1cc(C)oc1C)c1ccccc1 (stereo not drawn),0,18µM*,?,-11%,-8%
CCCCCC(=O)N1C[C@@H](O)[C@H](n2cc(C3CC3)nn2)C[C@@H]1c1ccc(C)cc1,11,-27%,-20%,3%,9%
COC(=O)c1ccc(C)c(NS(=O)(=O)c2ccc(C)c([N+](=O)[O-])c2)c1,19,?,-24%,?,-24%
COc1ccc(-c2ccc(NS(=O)(=O)c3cc([N+](=O)[O-])c(C)c([N+](=O)[O-])c3)cc2)nn1,22,-4%,-4%,4%,0%
COc1ccccc1-c1cnc(C(O)c2c(C)cccc2C)[nH]1 (stereo not drawn),8,-29%,?,-6%,-9%
Cc1cccc(C)c1OCc1cc(C(=O)NC2CCC2)no1,-9,-12%,-8%,16%,11%
O=c1c(-c2cccs2)nc2cncnc2n1Cc1ccccc1,.,13%,15%,.,.
COc1cc(/C=N\Nc2ccc([N+](=O)[O-])cc2)ccc1OCC(=O)Nc1ccc(C)c(C)c1,55,18µM*,?,4%,-1%
CCCN1CCN(c2ncnc3sc(C(=O)Nc4ccc(N(CC)CC)cc4C)c(C)c23)CC1,.,15µM*,23µM*,.,.
C=CCc1ccc(OCC(O)CN2CCCCC2C)c(OC)c1 (stereo not drawn),-4,-12%,?,-1%,-1%
